Tau fluor cs: counter-screen for tau fibril formation inhibitors. tau K18 P301L Alexa594 fluorescence, heparin fibrillization. Potency, µM (series often up to 57.7 µM), without a hit: at the highest dose activity change, negative = decrease. hit rate 0.93% among 280,000; also: nearly all actives have a fitted effect of over 55% in size
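Human tau K18 P301L (15 uM unlabeled, 0.24 uM Alexa 594-labeled) in 100 mM sodium acetate pH 7 with 20 uM heparin, 6 hr at 37 C. ThT 30 uM added, 1 hr ambient; Alexa 594 FP and total fluorescence read at 555/632 nm.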
HPGD block: HPGD (human) dehydrogenase inhibition; P15428; purified HPGD, NADH fluorescence kinetic, PGE2 substrate; Potency, µM, without a hit: top-dose activity change, negative = inhibition, hits mostly inhibitors; hit rate 4.3% among 150,000; AID 894; active = well fitted inhibition curve with a large enough effect, not every such curve was filed as active; inconclusive = small, poorly fitted or top-dose-only effect, or another doubt; inactive = no such curve, though single readings can be large or run the other way
Target sequence (P15428 whole entry, looked up): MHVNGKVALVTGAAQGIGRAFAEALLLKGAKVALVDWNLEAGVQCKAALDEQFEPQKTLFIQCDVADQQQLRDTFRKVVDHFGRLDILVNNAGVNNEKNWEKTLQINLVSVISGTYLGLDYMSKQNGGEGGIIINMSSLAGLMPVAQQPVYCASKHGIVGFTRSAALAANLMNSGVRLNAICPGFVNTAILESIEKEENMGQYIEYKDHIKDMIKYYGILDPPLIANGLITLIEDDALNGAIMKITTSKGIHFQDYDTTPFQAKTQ
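20 nM HPGD preincubated 15 min at room temperature with compound in 50 mM Tris-HCl pH 8, 0.01% Tween 20. Started with 1 mM NAD+ and 30 uM prostaglandin E2; NADH fluorescence (360/450 nm) read 5 times over 30-s intervals, last minus first.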
NPSR antagonist: neuropeptide S receptor (human) antagonism, cAMP; Q6W5P4; CHO-NPSR cells, cAMP TR-FRET, antagonist mode; Potency, µM (top dose mostly 38.3 µM), for inactives: top-dose activity change, negative = inhibition, most hits filed as inhibitors; hit rate 1% among 220,000; AID 1461; also: nearly all actives have a fitted effect of over 50% in size
Target sequence (Q6W5P4 whole entry, looked up): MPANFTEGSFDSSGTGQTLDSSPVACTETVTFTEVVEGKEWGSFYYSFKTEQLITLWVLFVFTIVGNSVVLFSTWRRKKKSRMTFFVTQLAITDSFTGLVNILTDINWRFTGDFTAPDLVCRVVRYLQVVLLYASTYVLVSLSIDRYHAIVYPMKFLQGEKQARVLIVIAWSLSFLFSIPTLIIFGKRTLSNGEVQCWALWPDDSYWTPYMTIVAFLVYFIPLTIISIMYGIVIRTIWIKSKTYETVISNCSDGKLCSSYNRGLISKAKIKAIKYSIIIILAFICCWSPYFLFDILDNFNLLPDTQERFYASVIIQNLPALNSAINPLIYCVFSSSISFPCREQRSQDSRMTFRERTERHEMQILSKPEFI
Tau ThT inhib: inhibitors of human tau fibril formation, thioflavin T binding. P10636. recombinant tau K18 P301L (four-repeat tau fragment), heparin-induced fibrillization, ThT fluorescence. Potency, µM (top dose mostly 57.4 µM), for the others: at the top dose activity, negative = inhibition, hits mostly inhibitors. hit rate 2.1% among 270,000; also: nearly all actives have a fitted effect of over 55% in size
Target sequence (P10636 561-689 P618L limits assumed): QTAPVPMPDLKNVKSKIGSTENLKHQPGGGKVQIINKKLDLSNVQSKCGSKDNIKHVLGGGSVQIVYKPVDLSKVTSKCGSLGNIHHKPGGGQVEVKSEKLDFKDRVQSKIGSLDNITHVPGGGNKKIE
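Heparin-induced (20 uM) aggregation of recombinant human K18 P301L tau, 15 uM unlabeled with 0.24 uM labeled, pH 7 acetate buffer, 6 hr at 37 C with compound. Fibrils quantified by 30 uM ThT fluorescence after 1 hr ambient incubation.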
Tau FP inhib: inhibitors of human tau fibril formation. K18 P301L tau heparin fibrillization, Alexa594 FP, 6 h. Potency, µM (series often up to 57.7 µM), for inactives: at the top dose activity, negative = inhibition, usual class: inhibitors. hit rate 0.39% among 280,000; also: nearly all actives have a fitted effect of over 55% in size
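Steps: dispense K18 P301L tau (15 uM plus 0.24 uM Alexa 594 tracer, final) in pH 7 sodium acetate; add compound; add heparin (20 uM final); incubate 6 hr, 37 C; add ThT (30 uM final); after 1 hr ambient, read FP.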
ALDH1A1 block: ALDH1A1 (human) enzyme inhibition; P00352; Purified ALDH1A1, NADH fluorescence, propionaldehyde substrate; Potency, µM (titrated, usually from 75.3 µM), without a hit: at the top dose activity, negative = inhibition, actives largely listed as inhibitors; hit rate 7.3% among 220,000; AID 1030; active = well fitted inhibition curve with a large enough effect, not every such curve was filed as active; inconclusive = small, poorly fitted or top-dose-only effect, or another doubt; inactive = no such curve, though single readings can be large or run the other way;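 also: plate controls were no enzyme wells and a reference inhibitor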
* = called active by the depositor; ? = inconclusive; / = no result given; ! = not active in a repeat; [ ] = dose if it differs, or a comment. Rows were chosen to be rich in hits. Some 9.5% of all compounds tested hit in one or more screens of this group. Unless noted, calls follow the shape of the dose curve; as a rule, active = well fitted curve in the direction sought with a large enough effect; inconclusive = small, poorly fitted or top-dose-only effect, or another doubt; inactive = no such curve, though single readings can be large; an effect the other way counts as inactive or inconclusive. Unless noted, % is scaled to controls: 0 for no effect and ±100 for the full control effect; potency is read from the fitted curve at half-maximal effect.

SMILES	Tau fluor cs	HPGD block	NPSR antagonist	Tau ThT inhib	Tau FP inhib	ALDH1A1 block
CCOC(=O)/C=C1\NC(C)(C)Cc2cc(OC)c(O)cc21	-6.8%	35.5µM*	-12.5%[46.1 µM]	3.2%	11.4%	11.2µM*
Cc1ccc(-n2ncc3c(N4CCCCC4)ncnc32)cc1	-21.6%	/	/	?	-2.5%	/
CCOC(=O)c1c(OCC)[nH]c2c1cc(O)c1ccccc12	?	?	-18.4%[46.1 µM]	14.1µM*	11.4%	?
COC(=O)C/C=C\[C@@H](C)[C@@H](/C=N\OC[C@@H](O)COCc1ccco1)OC	-18.7%[11.6 µM]	/	/	-22.5%[11.5 µM]	-3.2%[11.6 µM]	1.9%[13.5 µM]
O=[N+]([O-])c1ccc(-n2nnnc2-c2ccccc2)cc1	-4.1%	/	3.1%	-5.4%	10.2%	1.0%
O=C(c1ccc2c(c1)N(Cc1ccc(Cl)cc1)C(=O)c1ccccc1S2=O)N1CCN(c2ccccc2F)CC1 (stereo not given)	-12.2%	/	/	-7.7%	3.3%	/
CC(C)(C)c1ccc(-c2n[nH]c(=S)n2/N=C/c2ccncc2)cc1	-4.1%	11.2µM*	-56.7%	-4.1%	0.2%	0.5%
CCN(CC)CCCC(C)NC(=O)c1ccc(-n2c(=O)c(=O)[nH]c3ccccc32)cc1 (stereo not given)	/	-9.2%	/	/	/	-4.3%
COc1ccccc1N1CCN(C(=O)Cn2ncc3ccsc3c2=O)CC1	-3.2%	/	/	-1.0%	6.3%	/
COc1ccc(CNC(=O)C(c2cccs2)N(Cc2ccco2)C(=O)Cc2cccs2)cc1 (stereo not given)	-5.2%	-16.9%	-22.9%[46.1 µM]	-17.0%	0.8%	2µM*
O=C(c1noc2c1CCc1ccccc1-2)N1CCCc2ccccc21	-23.8%	-27.4%	?	?	3.4%	12.6µM*
Cc1cc(-c2n[nH]c(=S)n2/N=C/c2ccc(C)o2)n[nH]1	-9.4%	/	-22.5%	-12.6%	0.0%	/
O=C(c1ccco1)n1nc(-c2ccccc2)nc1SCc1ccccc1	?	17.8µM*	-9.1%[46.1 µM]	?	?	1.1%
CC1(C)CN=c2s/c(=C\c3ccc(Cl)cc3)c(=O)n2C1	-16.4%	/	-7.6%	?	4.6%	2.24µM*
COc1nccnc1NS(=O)(=O)c1ccc(NC(=S)NC(=O)c2cccc(F)c2)cc1	6.3%	-7.7%	-9.5%	3.3%	4.4%	?
COc1ccc(C2C(C(=O)/C=C/c3ccco3)=C(O)C(=O)N2CCN2CCOCC2)cc1 (stereo not given)	-12.4%	/	10.7%	?	?	20µM*
Cc1sc(NC(=O)c2ccccc2F)c(CN2CCCCC2)c1C	0.4%	-17.3%	-9.5%	-3.2%	2.8%	3.3%
C=C(C)COc1ccc(-c2[nH]ncc2Oc2ccc(OC)cc2)c(O)c1	7.94µM*[quencher]	/	-50.6%	?	?	/
COC(=O)c1c(NC(=O)CN2CCCc3ccccc32)sc(C)c1C	-14.5%	-12.1%	-41.6%	-9.6%	13.1%	20µM*
CCOC(=O)Cc1csc(NC(=O)c2sc3nc4ccc(CC)cc4cc3c2N)n1	-28.5%	-19.5%	-15.1%[46.1 µM]	8.91µM*	2.7%	5.1%
COCCN(CCOC)C(=O)c1ccc(SCc2ccc(C)cc2)c([N+](=O)[O-])c1	-23.0%	/	-9.8%	?	6.5%	-12.4%
CCOC(=O)c1sc2ncn(/N=C/c3cccnc3)c(=O)c2c1C	-6.3%	-28.3%	8.9%[46.1 µM]	?	-5.1%	0.0708µM*
CC(C)C1Cc2c(sc3[nH]c(=S)n(Cc4ccccc4)c(=O)c23)CO1 (stereo not given)	-28.8%	?	10µM*	-16.9%	5.3%	-16.4%
COc1cc(C2=NOC(C(=O)NCc3ccc(F)cc3)C2)cc(OC)c1OC (stereo not given)	-6.1%	-22.7%	?	-4.0%	-6.6%	31.6µM*
CCOc1ccc(NC(=O)CSc2nc3ccccc3c(=O)n2CCCC(=O)N2CCCC2)cc1	-8.4%	/	-4.6%[46.1 µM]	-12.6%	0.0%	10.4%
SMILES	Tau fluor cs	HPGD block	NPSR antagonist	Tau ThT inhib	Tau FP inhib	ALDH1A1 block
CCOC(=O)C1CCN(c2c(NCCC(C)C)c(=O)c2=O)CC1	16.5%	/	5.6%	14.5%	2.8%	/
Cc1ccc2nc(/C(C#N)=C/c3ccc(-c4cccc([N+](=O)[O-])c4)o3)[nH]c2c1	?	25.1µM*	-8.1%	1.41µM*	-4.8%	?
Cc1ccc(S(=O)(=O)Nc2cccc(CP(=O)(c3ccccc3)c3ccccc3)c2)cc1	-13.8%	/	40.5%	-13.5%	3.4%	23.8µM*
Cc1ccc(-n2cc(-c3ccccc3)c3c(N4CCOCC4)ncnc32)cc1	-13.7%	/	-58.9%	-21.4%	6.0%	?
Cc1ccc(NC(=O)CCC(=O)OCc2ccc(Br)cc2)cc1	-11.8%	-5.7%	4.2%	2.8%	?	0.2%
Cc1cc(C)cc(-n2c(C)cc(/C=N/NC(=O)CN(c3c(C)cccc3C)S(C)(=O)=O)c2C)c1	-21.3%	-12.1%	-20.0%[46.1 µM]	-18.2%	-7.5%	?
Cc1ccc2c(c1)c(=O)c1c3n2CCN(C(=O)CCl)C3CC1 (stereo not given)	?	?	?	14.1µM*	?	?
COc1ccc(C(=NNc2ccccc2C(=O)O)c2ccc(OC)cc2)cc1	?	-8.5%	7.94µM*	?	4.8%	?
Cn1c(SCC(=O)NCC2CCCO2)nnc1-c1c[nH]c2ccccc12 (stereo not given)	-2.6%	-6.9%	-1.3%[46.1 µM]	-1.0%	-6.0%	8.5%
CCCN(CCC)CCNC(=O)C1CC(=O)N(c2ccc(OC)cc2)C1c1ccc(OC)cc1 (stereo not given)	3.5%	-1.5%	-6.5%[46.1 µM]	3.7%	3.6%	-0.5%
COc1cccc(CNC(=O)CSc2ccc(-c3cccs3)nn2)c1	4.4%	/	-16.8%	0.9%	3.7%	2.6%
CCOC(=O)/C(C)=C1\NC(C)(C)Cc2ccccc21	-8.0%	20µM*	3.6%	?	?	?
Cn1c(=O)c([N+](=O)[O-])c(NCc2ccccc2)c2ccccc21	-2.9%	6.31µM*	-12.1%[46.1 µM]	-1.6%	-5.3%	15.8µM*
c1ccc(SCCSc2ccccc2)cc1	/	-11.5%	/	/	/	18.9%
COC(=O)c1[nH]c2ccc(Br)cc2c1NC(=O)CN1CCCc2ccccc21	5.01µM*[quencher]	-8.3%	-27.8%[46.1 µM]	?	2.7%	-14.8%
O=[N+]([O-])c1cccc(CSc2ncnc3ccccc23)c1	-23.9%	/	-30.6%	?	-1.9%	22.4µM*
COc1cc(OC)c(NC(=O)NCc2ccc3c(c2)CCN3C(=O)c2ccccc2)cc1Cl	?	/	/	?	10.4%	/
Cc1ccc(Cl)cc1NC(=O)N1CCC(CN2CCCCCC2)CC1	-8.3%	/	/	?	-8.5%	/
COc1ccc(-c2onc(C)c2C)cc1S(=O)(=O)NCC1CCN(Cc2cc(C)ccc2C)CC1	-18.3%	/	/	-9.8%	1.4%	/
Cc1ccc(N2C(=N)SCC2=O)cc1Cl	1.1%	14.1µM*	14.7%	1.1%	3.1%	?
O=C(CN1C(=O)COc2ccc(S(=O)(=O)N3CCCC3)cc21)N1CCN(c2ccccc2)CC1	-5.4%	/	/	1.8%	1.8%	/
CO[C@@H]1COC(=O)[C@H]2CCCN2C(=O)[C@@H](C)COC(=O)C/C=C\[C@H]1C	-9.5%[11.6 µM]	/	/	-10.2%[11.5 µM]	-2.9%[11.6 µM]	2.4%[13.5 µM]
COCCNC(=O)CSc1nnc2c(Cl)cc(Cl)cn12	-21.6%	/	-9.3%[46.1 µM]	12.6µM*	25.1µM*	-16.5%
